TDP1 cell noCPT = qHTS for Inhibitors of human tyrosyl-DNA phosphodiesterase 1 (TDP1): qHTS in cells in absence of CPT. DT40 Tdp1-/- hTDP1 cells, no CPT, ATP luminescence, 48 h. Potency, µM (highest dose often 46.2 µM), for the others: top-dose activity change, negative = growth inhibition, actives largely listed as inhibitors. 420,000 compounds, 15% hits; note: potency is the fitted concentration of half-maximal effect; % is set by controls: 0 for no effect and ±100 for the full control effect; nearly all actives have a fitted effect of over 55% in size
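Chicken DT40 Tdp1-/- cells complemented with human TDP1, screened without camptothecin (DMSO vehicle only), 400 cells/well. Compounds pin-transferred, cells incubated at 37 °C for at least 48 hr. Growth read as ATP-dependent luminescence (CellTiter-Glo, 30 min at RT).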
TDP1 inh = qHTS Assay for Inhibitors of Tyrosyl-DNA Phosphodiesterase (TDP1); 350,000 compounds, 0.28% hits; Potency, µM (highest dose often 130 µM), for the others: at the highest dose activity change, negative = inhibition, usual class: inhibitors; AID 485290, 2010; recombinant TDP1, AlphaScreen DNA substrate cleavage; note: potency is the fitted concentration of half-maximal effect; % is set by controls: 0 for no effect and ±100 for the full control effect; nearly all actives have a fitted effect of over 40% in size
Target sequence (Q9NUW8 whole entry, looked up): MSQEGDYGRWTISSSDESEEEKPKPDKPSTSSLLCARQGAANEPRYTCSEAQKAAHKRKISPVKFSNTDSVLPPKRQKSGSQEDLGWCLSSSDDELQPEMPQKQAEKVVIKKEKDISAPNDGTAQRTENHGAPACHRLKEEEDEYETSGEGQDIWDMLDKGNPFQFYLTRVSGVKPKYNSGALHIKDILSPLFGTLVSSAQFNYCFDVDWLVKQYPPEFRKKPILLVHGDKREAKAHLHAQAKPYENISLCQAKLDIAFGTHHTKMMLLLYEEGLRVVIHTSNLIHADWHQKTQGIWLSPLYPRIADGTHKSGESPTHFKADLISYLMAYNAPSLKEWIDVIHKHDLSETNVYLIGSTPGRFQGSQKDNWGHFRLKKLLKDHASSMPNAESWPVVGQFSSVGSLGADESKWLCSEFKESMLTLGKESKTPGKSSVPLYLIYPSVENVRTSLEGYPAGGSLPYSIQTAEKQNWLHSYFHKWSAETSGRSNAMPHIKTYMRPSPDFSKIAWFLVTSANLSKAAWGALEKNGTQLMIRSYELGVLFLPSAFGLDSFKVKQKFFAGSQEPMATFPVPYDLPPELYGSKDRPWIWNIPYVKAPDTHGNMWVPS
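AlphaScreen read-out: signal falls as enzyme removes the 3' tyrosine-FITC from a 5'-biotinylated DNA oligo (15 nM, 5 min, RT). Enzyme was E. coli-made recombinant Tdp1 at 1 nM, exposed to compound for 15 min beforehand; beads 10 ug/ml, 10 min.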
DT40 TDP1 CPT = qHTS for Inhibitors of human tyrosyl-DNA phosphodiesterase 1 (TDP1): qHTS in cells in presence of CPT. chicken DT40 Tdp1-/-;hTDP1 cells + 20 nM CPT, ATP luminescence, 48 h. Potency, µM (series often up to 46.2 µM), inactives show top-dose activity change, negative = growth inhibition, most hits filed as inhibitors. 420,000 compounds, 12% hits; note: potency is the fitted concentration of half-maximal effect; % is set by controls: 0 for no effect and ±100 for the full control effect; nearly all actives have a fitted effect of over 55% in size
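Chicken DT40 Tdp1-/- cells stably complemented with human TDP1 were seeded at 400 cells/well in medium containing 20 nM camptothecin, exposed to pin-transferred compounds, and grown at 37 °C for at least 48 hr. Viability was read as ATP luminescence.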
TGFb inhibitor = qHTS for Inhibitors of TGF-b. AID 588855, 2011. Potency, µM (highest dose often 46.1 µM), for inactives: top-dose activity, negative = inhibition, hits mostly inhibitors. 410,000 compounds, 1.2% hits. HepG2 CAGA-GFP TGF-b/SMAD3 reporter, GFP fluorescence, 18 h; TGF-beta stimulated, 500 pg/mL final; note: potency is the fitted concentration of half-maximal effect; % is set by controls: 0 for no effect and ±100 for the full control effect; nearly all actives have a fitted effect of over 65% in size
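Read-out: total well GFP (ex488/em500-530) summed from mean per-cell fluorescence. Cells: HEPG2 CAGA-GFP, 1% FBS DMEM, 18 h at 37 degrees C with 500 pg/mL final TGF-beta. Unstimulated wells served as the full-inhibition control; stimulated DMSO wells = 0%.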
IL-1B inflam inh = qHTS for Inhibitors of Inflammasome Signaling: IL-1-beta AlphaLISA Primary Screen. 360,000 compounds, 4.7% hits. THP-1 LPS/ATP IL-1B secretion, AlphaLISA, 16 h; hits give low values. activity change, % at 57.5 µM. AID 743279, 2014; in the data active = activity change below about -50%; inconclusive = mostly about -30% to -49%; note: % is set by controls: 0 for no effect and ±100 for the full control effect
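THP-1 cells pretreated 1 hr with compounds (up to 57.5 uM final), then stimulated with LPS (250 ng/mL final) plus ATP (1.25 mM final); secreted IL-1B measured by AlphaLISA after 16 hr, decreased signal indicating inhibition.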
HepG2 tox = qHTS for Inhibitors of TGF-b: Cytotox Counterscreen; HepG2 CAGA-GFP viability, ATP luminescence, 18 h; Potency, µM (top dose mostly 46.1 µM), for the others: at the highest dose activity change, negative = cytotoxicity, hits mostly cytotoxic; 410,000 compounds, 0.76% hits; AID 588856, 2011; note: potency is the fitted concentration of half-maximal effect
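HepG2 CAGA-GFP cells (1000/well, DMEM with 1% FBS) received compound, then TGF-beta at 500 pg/mL final, and were incubated 18 hours at 37 degrees C. Viability was read by CellTiter-Glo luminescence. Media-only wells were set as complete cell-killing and DMSO as no toxicity.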
The depositor's hits bear a star; u = inconclusive; x = no result shown; [ ] = dose if it differs, or a comment. In the library only some 19% were active in any assay of this set; here they are far more common. Unless noted, calls come from the whole dose curve; as a rule, active = well fitted curve in the direction sought with a large enough effect; inconclusive = small, poorly fitted or top-dose-only effect, or another doubt; inactive = no such curve, though single readings can be large; an effect the other way counts as inactive or inconclusive.

SMILES	TDP1 cell noCPT	TDP1 inh	DT40 TDP1 CPT	TGFb inhibitor	IL-1B inflam inh	HepG2 tox
C=CCCC(=O)Nc1nc(C)c(-c2csc(Nc3ccc(Cl)cc3Cl)n2)s1	15µM*	6%	u	-25%	-21	-12%
COc1ccc(Cn2cc(S(=O)(=O)c3ccc(C)cc3)c(=O)c3cc(F)ccc32)cc1	-13%	1%	-24%	10%	x	10%
COc1ccc(NC(=O)C[C@H]2C(=O)N(Cc3ccccc3)C[C@@H]2Cc2ccccc2)cc1	u	x	18µM*	-9%	u	0%
Cn1c(-c2ccc3ccccc3n2)[n+](C)c2ccccc21	3.7µM*	7%	3.3µM*	u	29	1%
O=C(Cn1nc(-c2ccc(Cl)cc2)c2ccccc2c1=O)Nc1cccc(Br)c1	-9%	x	-21%	-12%	x	-8%
Cc1c(Br)c([N+](=O)[O-])nn1C(C)C(=O)N1CCCc2ccccc21 (stereo not drawn)	16µM*	4%	u	-20%	10	-26%
CCn1c(CNC(=O)c2ccc(OC)cc2)nnc1SCC(=O)Nc1cccc(C)c1	-6%	3%	18%	-40%	x	-5%
COc1ccc(NC(=O)CC(c2ccc(F)cc2)c2ccc(OC(C)C)cc2)cc1 (stereo not drawn)	21µM*	3%	u	-9%	9	-11%
O=C1NC(Cc2ccc(O)cc2)c2nc3cc(Cl)ccc3c(=O)n2-c2cc3ccccc3cc21 (stereo not drawn)	-19%	x	-1%	u	17	-9%
O=C(NCC1CCCO1)c1ccc(COc2ccc(Br)cc2)cc1 (stereo not drawn)	23µM*	-1%	29µM*	-13%	u	-15%
Cc1ccc(OCCn2ccnc2)c([N+](=O)[O-])c1	-1%	-5%	-18%	-25%	0	-7%
FC(F)(F)c1cnc(COc2cc(Cl)cc(Cl)c2)c(Cl)c1	-29%	x	-20%	11%	-74*	9%
O=C(Nc1nnc(Cc2ccc(Cl)cc2)s1)C1CCN(C(=O)c2ccco2)CC1	u	x	u	u	x	-8%
COc1ccc(-c2[nH]ncc2C(=O)NCc2cccc(Cl)c2)cc1	u	-1%	4%	x	x	-9%
COc1ccccc1OCC(=O)N(Cc1nc(-c2ccccc2)no1)C(C)C	u	4%	-18%	17%	-59*	-15%
COc1ccccc1N1N=C(c2ccc([N+](=O)[O-])cc2)CC1c1ccccc1 (stereo not drawn)	u	x	u	30%	-15	-10%
Cc1ccc(CNC(=O)Cn2ccn(-c3cccc(Cl)c3)c(=O)c2=O)cc1	-29%	1%	-28%	-1%	x	0%
O=S(=O)(Cc1ncc(C(F)(F)F)cc1Cl)c1ccccc1	u	0%	23µM*	-12%	13	11%
COC(CNC(=O)CN1CCN(Cc2ccc(F)cc2Cl)C1=O)OC	-2%	x	-20%	4%	-2	11%
CC(C)c1ccc(OCc2nc(-c3ccccn3)no2)c(Br)c1	-27%	5%	-15%	18%	-54*	2%
Cc1cc(NC(=O)c2ccc(NC(=O)C3CCCO3)cc2)ccc1Br (stereo not drawn)	23µM*	0%	u	-24%	59	-17%
CCCCCn1c(=O)[nH]c2cc(C(=O)NCc3ccc(F)cc3)ccc2c1=O	-17%	3%	-17%	0%	x	7%
COC(=O)CC1C(=O)NCCN1C(=O)CN1Cc2ccccc2OC(c2ccccc2)C1 (stereo not drawn)	-14%	x	-5%	x	x	x

Screening results (PubChem BioAssay)
